In PubChem BioAssay (EPA / NIEHS) one finds outcome and AC50 data, which are given here for 8 molecules.

The structures appear in SMILES notation. Records with an inconclusive call do not appear. Calls of active or inactive are those of the source. How the source made its calls, unless noted: active means hit-call score of the fitted dose curve at least 0.9, where 1 is the maximum; inactive means score below 0.9.

For assay [1], the target named is Paired box protein Pax-6 (Homo sapiens) (UniProt P26367). The assay is described as follows: ATG_Pax6_CIS: Attagene CIS-FACTORIAL HepG2 Assay for human Paired Box 6 (PAX6) (AID 2282956). Particulars: HepG2 CIS-FACTORIAL PAX6 reporter transcription, RNA readout; actives raise or lower the signal. Summed up:
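Values derive from bidirectional curve fitting of reporter mRNA signal relative to DMSO. HepG2 cells bearing transfected cis-regulated MRTUs were exposed for 24 h; transcripts were read by RT-PCR and capillary electrophoresis.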

The nature of assay [2]: ATG_PXRE_CIS: Attagene CIS-FACTORIAL HepG2 Assay for human Pregnane X Receptor Element (PXRE) (AID 2282957). The note with it: HepG2 Attagene CIS-FACTORIAL PXRE reporter, mRNA; actives raise or lower the signal. Summed up:
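After a 24 h chemical incubation, total RNA from transfected HepG2 cells was reverse-transcribed and reporter cDNA amplified, FAM-labeled, HpaI-digested and sized by capillary electrophoresis. DMSO served as baseline for bidirectional curve fitting.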

Assay [3] can be described thus: ATG_PPRE_CIS: Attagene CIS-FACTORIAL HepG2 Assay for human Peroxisome Proliferator-activated Response Element (PPRE) (AID 2282958). The note with it: HepG2 PPRE cis-element reporter, Attagene transcription factor profiling; actives raise or lower the signal. In short, it runs like this: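 Read-out: fluorescent reporter mRNA fragments resolved by capillary electrophoresis after RT-PCR. HepG2 cells carried transiently transfected PPRE-driven cis reporter constructs and were dosed for 24 h; gain or loss of signal fitted relative to DMSO.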

The nature of assay [4]: ATG_RORE_CIS: Attagene CIS-FACTORIAL HepG2 Assay for human RAR-related Orphan Receptor Element (RORE) (AID 2282959). The note with it: HepG2 Attagene cis-factorial RORE reporter, mRNA; actives raise or lower the signal. Summed up:
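Readout: fluorescent reporter mRNA by RT-PCR plus capillary electrophoresis, 24 h after dosing transfected HepG2 cells. Endogenous transcription factor activity on a cis promoter element is measured. Gain or loss of signal fitted against DMSO.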

In assay [5] the target is Transcription factor Sp1 (Homo sapiens) (UniProt P08047). The assay is described as follows: ATG_Sp1_CIS: Attagene CIS-FACTORIAL HepG2 Assay for human Specificity Protein 1 (Sp1) (AID 2282961). The note with it: HepG2 Sp1 cis-reporter transcription, actives raise or lower the signal. In short, it runs like this:
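Read-out: fluorescence of 6-FAM-labeled, HpaI-digested RT-PCR products separated by capillary electrophoresis. HepG2 cells carried transfected cis-element reporter units and were exposed to chemicals for 24 h; gain or loss of signal fitted relative to DMSO.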

Assay [6] has as its target Signal transducer and activator of transcription 3 (Homo sapiens) (UniProt P40763). In words: ATG_STAT3_CIS: Attagene CIS-FACTORIAL HepG2 Assay for human Signal Transducer and Activator of Transcription 3 (STAT3) (AID 2282963). Particulars: HepG2, Attagene cis-factorial STAT3 reporter transcription; actives raise or lower the signal. Summed up:
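HepG2, MRTU-transfected, 24 h dosing. RNA → RT → PCR → FAM label → HpaI → CE. Bidirectional fit vs DMSO.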

A short description of assay [7]: ATG_TA_CIS: Attagene CIS-FACTORIAL HepG2 Assay for human TA Basal Promoter (AID 2282964). Particulars: HepG2 Attagene CIS-factorial TA basal promoter reporter; actives raise or lower the signal. In short, it runs like this: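 Steps: transfect HepG2 with MRTUs; dose 24 h; isolate RNA, DNase-treat, reverse-transcribe; PCR and FAM-label reporter cDNA; digest with HpaI 2h at 37 C; run capillary electrophoresis. Activity fitted both directions against DMSO.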

A short description of assay [8]: ATG_TCF_b_cat_CIS: Attagene CIS-FACTORIAL HepG2 Assay for human T-Cell-Factor with beta-catenin (TCF/b-cat) (AID 2282965). The note with it: HepG2 TCF/beta-catenin cis-reporter transcription, actives raise or lower the signal. Summed up:
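Using capillary electrophoresis as the read-out, labelled reporter cDNA fragments from transiently transfected HepG2 were sized and quantified. Exposure lasted 24 hours; activity in either direction was referenced to DMSO.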

The nature of assay [9]: ATG_TAL_CIS: Attagene CIS-FACTORIAL HepG2 Assay for human TAL Basal Promoter (AID 2282966).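 Further: background control endpoint measuring basal TAL promoter reporter mRNA not a specific factor.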 The note with it: HepG2 Attagene cis-factorial TAL promoter reporter; actives raise or lower the signal. Summed up:
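Basal-promoter background-control endpoint from a multiplexed HepG2 reporter panel. Cells were exposed 24 h, then reporter mRNA was read by RT-PCR/CE fluorescence and fitted in both directions relative to DMSO.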

Assay [10] is described as follows: ATG_VDRE_CIS: Attagene CIS-FACTORIAL HepG2 Assay for human Vitamin D Receptor Element (VDRE) (AID 2282968). The note with it: HepG2 VDRE cis-reporter transcription, actives raise or lower the signal. In short, it runs like this: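 Steps: transfect HepG2 with multiple reporter transcription units; dose chemicals 24 h; isolate RNA; RT-PCR; label with 6-FAM primer extension; HpaI digest; capillary electrophoresis. Curves fitted both directions against DMSO.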

Assay [11] concerns the target Nuclear receptor subfamily 1 group I member 3 (Homo sapiens) (UniProt Q14994). In words: ATG_CAR_TRANS: Attagene TRANS-FACTORIAL HepG2 Assay for human Constitutive Androstane Receptor (CAR) (AID 2282969; active means hit-call score of the fitted dose curve at least 0.9, where 1 is the maximum;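 further: activators raise reporter mRNA above DMSO so AC50 marks induction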). The note with it: HepG2 Attagene TRANS-FACTORIAL CAR reporter. In short, it runs like this:
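Steps: transient transfection of HepG2 with multiple GAL4-UAS reporter units; 24 h compound incubation; RNA isolation, RT-PCR, 6-FAM primer extension, HpaI digest; capillary electrophoresis. Gain-of-signal relative to DMSO negative control.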

Assay [12] in a line: ATG_M_19_TRANS: Attagene TRANS-FACTORIAL HepG2 Assay for M19 Transcription Factor (Internal Marker) (AID 2282974; active means hit-call score of the fitted dose curve at least 0.9, where 1 is the maximum). The note with it: HepG2 Attagene TRANS-FACTORIAL M19 internal marker reporter. In short, it runs like this: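 24 h chemical exposure of transiently transfected HepG2 (MRTU library). RNA → oligo(dT) RT → PCR → 6-FAM labelling → HpaI cut → CE fluorescence. Positive-direction fit vs DMSO baseline; background internal-marker readout.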

A short description of assay [13]: ATG_GAL4_TRANS: Attagene TRANS-FACTORIAL HepG2 Assay for GAL4 (Internal Marker) (AID 2282976; active means hit-call score of the fitted dose curve at least 0.9, where 1 is the maximum). Particulars: HepG2 Attagene TRANS GAL4 internal marker reporter. Summed up: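 Background-control readout: GAL4-UAS reporter transcript in transiently transfected HepG2 cells after 24 h compound exposure. Measured by RT-PCR, 6-FAM primer extension, HpaI digest and capillary electrophoresis; gain-of-signal fit versus DMSO.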

Assay [14] can be described thus: ATG_Sox_CIS: Attagene CIS-FACTORIAL HepG2 Assay for human SRY-box transcription factor (SOX) (AID 2282960). Particulars: HepG2 Attagene cis-factorial SOX reporter, mRNA; actives raise or lower the signal. In short, it runs like this: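 Read-out: fluorescent RT-PCR products of SOX1-linked reporter transcripts resolved by capillary electrophoresis, fitted bidirectionally against DMSO. Transiently transfected HepG2 cells, 24 h after chemical exposure, endogenous transcription factor activity.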

Assay [15] in a line: ATG_SREBP_CIS: Attagene CIS-FACTORIAL HepG2 Assay for human Sterol Regulatory Element Binding (SREBP) (AID 2282962). The note with it: HepG2 Attagene cis-factorial SREBP reporter, mRNA; actives raise or lower the signal. In short, it runs like this: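 Values derive from bidirectional curve fitting with DMSO as baseline. The underlying measurement is reporter mRNA from cis-element-regulated units in transiently transfected HepG2, quantified by RT-PCR and capillary electrophoresis after 24 h exposure.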

Assay [16] is described as follows: ATG_TGFb_CIS: Attagene CIS-FACTORIAL HepG2 Assay for human Transforming Growth Factor (TGF) (AID 2282967). Particulars: HepG2 Attagene CIS TGFb reporter, mRNA transcription; actives raise or lower the signal. Summed up: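 Cells were dosed for 24 hours, after which total RNA was reverse-transcribed and reporter sequences amplified, labeled and sized by capillary electrophoresis. Activity was fitted in both directions against DMSO.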

In assay [17] the target is Estrogen receptor (Homo sapiens) (UniProt P03372). In words: ATG_ERa_TRANS: Attagene TRANS-FACTORIAL HepG2 Assay for human Estrogen Receptor alpha (ERa) (AID 2282970; active means hit-call score of the fitted dose curve at least 0.9, where 1 is the maximum). Particulars: HepG2 Attagene TRANS ERa GAL4 reporter, mRNA. Summed up: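 Gal4-fusion ERa transactivation, measured as reporter transcript level in transiently transfected HepG2 cells. Exposure 24 h; RT-PCR plus capillary electrophoresis with fluorescence detection.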
Sequence of Estrogen receptor (Homo sapiens) (P03372 whole entry, looked up, the tested form may be a part): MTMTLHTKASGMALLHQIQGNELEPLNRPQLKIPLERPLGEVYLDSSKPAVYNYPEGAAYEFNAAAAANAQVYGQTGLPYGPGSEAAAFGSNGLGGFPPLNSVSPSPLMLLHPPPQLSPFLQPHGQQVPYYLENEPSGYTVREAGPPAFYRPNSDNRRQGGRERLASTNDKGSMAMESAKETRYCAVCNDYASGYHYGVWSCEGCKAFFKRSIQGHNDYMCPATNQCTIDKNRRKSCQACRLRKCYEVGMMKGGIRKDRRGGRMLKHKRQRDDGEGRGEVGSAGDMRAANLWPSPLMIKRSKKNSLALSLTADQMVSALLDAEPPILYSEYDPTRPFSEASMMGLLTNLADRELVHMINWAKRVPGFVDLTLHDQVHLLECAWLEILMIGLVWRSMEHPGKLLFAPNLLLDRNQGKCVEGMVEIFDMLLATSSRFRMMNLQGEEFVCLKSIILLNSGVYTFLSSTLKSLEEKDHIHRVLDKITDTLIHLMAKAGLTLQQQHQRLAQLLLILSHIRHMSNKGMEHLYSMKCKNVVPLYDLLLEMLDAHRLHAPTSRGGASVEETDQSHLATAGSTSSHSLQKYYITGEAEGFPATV

Assay [18] deals with X-box-binding protein 1 (Homo sapiens) (UniProt P17861). The assay is described as follows: ATG_Xbp1_CIS: Attagene CIS-FACTORIAL HepG2 Assay for human X-box Binding Protein 1 (XBP1) (AID 2282972). Particulars: HepG2 XBP1 cis-element reporter, Attagene multiplex; actives raise or lower the signal. Summed up:
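Human hepatoma HepG2, cis-element reporter system, 24 h treatment; mRNA quantified by RT-PCR/CE fluorescence; fit relative to DMSO.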

For assay [19], the target named is Steroid hormone receptor ERR1 (Homo sapiens) (UniProt P11474). In words: ATG_ERRa_TRANS: Attagene TRANS-FACTORIAL HepG2 Assay for human Estrogen-Related Receptor alpha (ERRa) (AID 2282971; active means hit-call score of the fitted dose curve at least 0.9, where 1 is the maximum). Particulars: HepG2 Attagene TRANS reporter, ERRa transactivation. In short, it runs like this: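 HepG2 cells transiently transfected with GAL4-UAS reporter units and chimeric NR-Gal4 constructs; after 24 hour compound incubation, reporter mRNA quantified by RT-PCR, fluorescent labelling and capillary electrophoresis, gain of signal versus DMSO.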
Sequence of Steroid hormone receptor ERR1 (Homo sapiens) (P11474 whole entry, looked up, the tested form may be a part): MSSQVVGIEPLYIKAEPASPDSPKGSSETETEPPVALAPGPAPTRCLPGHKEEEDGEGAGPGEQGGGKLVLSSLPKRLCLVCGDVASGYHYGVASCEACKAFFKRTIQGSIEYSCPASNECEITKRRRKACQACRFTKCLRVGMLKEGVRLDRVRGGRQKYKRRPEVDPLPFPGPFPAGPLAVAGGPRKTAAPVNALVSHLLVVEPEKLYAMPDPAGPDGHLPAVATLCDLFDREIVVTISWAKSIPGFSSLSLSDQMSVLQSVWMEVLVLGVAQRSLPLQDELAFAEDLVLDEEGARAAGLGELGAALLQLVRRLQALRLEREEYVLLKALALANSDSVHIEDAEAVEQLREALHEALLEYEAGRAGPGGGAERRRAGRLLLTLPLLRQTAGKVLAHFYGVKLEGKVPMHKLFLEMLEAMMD

In assay [20] the target is Estrogen-related receptor gamma (Homo sapiens) (UniProt P62508). The assay is described as follows: ATG_ERRg_TRANS: Attagene TRANS-FACTORIAL HepG2 Assay for human Estrogen-Related Receptor gamma (ERRg) (AID 2282977; active means hit-call score of the fitted dose curve at least 0.9, where 1 is the maximum;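 further: hits increase reporter signal over DMSO so potencies reflect activators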). The note with it: HepG2 Attagene TRANS reporter, ERRg transactivation. Summed up:
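Exogenous NR-Gal4 chimera activity measured as reporter transcript induction after 24 h in transiently transfected HepG2 cells. RNA reverse-transcribed, PCR-amplified, 6-FAM-labelled and resolved by capillary electrophoresis; increase over DMSO baseline.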

Sequence of Paired box protein Pax-6 (Homo sapiens) (P26367 whole entry, looked up): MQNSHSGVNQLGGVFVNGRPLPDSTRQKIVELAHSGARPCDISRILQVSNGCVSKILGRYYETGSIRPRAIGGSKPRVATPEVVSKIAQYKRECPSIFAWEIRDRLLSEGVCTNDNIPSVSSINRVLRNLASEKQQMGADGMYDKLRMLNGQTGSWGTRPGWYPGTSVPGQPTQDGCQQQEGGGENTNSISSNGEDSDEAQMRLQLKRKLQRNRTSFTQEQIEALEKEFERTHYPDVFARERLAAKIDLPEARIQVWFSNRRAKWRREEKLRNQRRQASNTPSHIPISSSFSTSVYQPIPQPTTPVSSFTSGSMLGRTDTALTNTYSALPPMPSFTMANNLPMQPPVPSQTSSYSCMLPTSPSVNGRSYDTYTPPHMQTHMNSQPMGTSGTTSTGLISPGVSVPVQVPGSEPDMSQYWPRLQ
Sequence of Signal transducer and activator of transcription 3 (Homo sapiens) (P40763 whole entry, looked up): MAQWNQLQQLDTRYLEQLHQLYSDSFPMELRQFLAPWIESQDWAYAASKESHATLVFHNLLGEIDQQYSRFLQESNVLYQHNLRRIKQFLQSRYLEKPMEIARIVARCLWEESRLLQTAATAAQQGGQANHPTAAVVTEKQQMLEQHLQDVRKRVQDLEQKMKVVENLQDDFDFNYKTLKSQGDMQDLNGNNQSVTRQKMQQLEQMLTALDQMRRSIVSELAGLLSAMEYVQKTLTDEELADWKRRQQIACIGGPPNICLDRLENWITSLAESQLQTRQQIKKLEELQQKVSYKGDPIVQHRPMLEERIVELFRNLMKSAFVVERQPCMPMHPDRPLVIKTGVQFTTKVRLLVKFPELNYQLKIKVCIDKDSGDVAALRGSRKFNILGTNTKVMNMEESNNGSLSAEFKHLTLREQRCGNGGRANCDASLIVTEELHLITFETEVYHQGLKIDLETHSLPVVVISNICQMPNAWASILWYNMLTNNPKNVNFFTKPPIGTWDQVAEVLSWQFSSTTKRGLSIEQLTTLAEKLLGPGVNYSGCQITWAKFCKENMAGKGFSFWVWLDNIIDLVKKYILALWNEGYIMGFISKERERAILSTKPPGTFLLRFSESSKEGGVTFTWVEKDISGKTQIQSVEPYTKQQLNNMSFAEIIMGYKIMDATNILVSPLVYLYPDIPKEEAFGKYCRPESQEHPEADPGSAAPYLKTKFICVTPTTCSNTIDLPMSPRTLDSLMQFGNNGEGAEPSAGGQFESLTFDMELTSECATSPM
Sequence of Transcription factor Sp1 (Homo sapiens) (P08047 whole entry, looked up): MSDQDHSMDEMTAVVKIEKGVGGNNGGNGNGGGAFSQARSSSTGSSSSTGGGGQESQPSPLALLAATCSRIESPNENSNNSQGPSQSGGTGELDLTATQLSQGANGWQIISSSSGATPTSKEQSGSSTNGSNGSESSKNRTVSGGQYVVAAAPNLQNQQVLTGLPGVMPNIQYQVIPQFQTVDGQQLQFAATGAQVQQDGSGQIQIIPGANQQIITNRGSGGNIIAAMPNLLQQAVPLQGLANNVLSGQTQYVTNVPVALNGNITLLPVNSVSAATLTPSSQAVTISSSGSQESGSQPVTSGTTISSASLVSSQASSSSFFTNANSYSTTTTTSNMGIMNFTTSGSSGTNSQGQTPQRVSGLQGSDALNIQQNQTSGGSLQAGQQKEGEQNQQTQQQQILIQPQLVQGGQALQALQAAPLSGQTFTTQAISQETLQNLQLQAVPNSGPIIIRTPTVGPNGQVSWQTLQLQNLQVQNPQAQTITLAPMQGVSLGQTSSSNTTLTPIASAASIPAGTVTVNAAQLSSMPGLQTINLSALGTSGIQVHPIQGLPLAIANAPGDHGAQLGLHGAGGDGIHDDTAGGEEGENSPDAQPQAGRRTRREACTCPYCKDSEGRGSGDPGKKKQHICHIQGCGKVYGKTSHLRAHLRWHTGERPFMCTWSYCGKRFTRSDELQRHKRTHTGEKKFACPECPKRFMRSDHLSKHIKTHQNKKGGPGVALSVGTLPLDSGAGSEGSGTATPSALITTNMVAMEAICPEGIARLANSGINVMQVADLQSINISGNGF
Sequence of Nuclear receptor subfamily 1 group I member 3 (Homo sapiens) (Q14994 whole entry, looked up, the tested form may be a part): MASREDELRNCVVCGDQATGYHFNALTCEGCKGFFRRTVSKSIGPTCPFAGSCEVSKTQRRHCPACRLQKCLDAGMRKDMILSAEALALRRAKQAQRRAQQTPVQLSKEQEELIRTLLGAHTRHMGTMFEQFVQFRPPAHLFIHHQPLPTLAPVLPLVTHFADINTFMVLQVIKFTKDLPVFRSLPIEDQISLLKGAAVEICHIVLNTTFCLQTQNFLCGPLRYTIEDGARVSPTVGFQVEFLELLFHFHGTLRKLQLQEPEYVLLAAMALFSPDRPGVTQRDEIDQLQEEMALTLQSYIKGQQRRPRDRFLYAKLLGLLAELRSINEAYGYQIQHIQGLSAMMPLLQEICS
Sequence of X-box-binding protein 1 (Homo sapiens) (P17861 whole entry, looked up): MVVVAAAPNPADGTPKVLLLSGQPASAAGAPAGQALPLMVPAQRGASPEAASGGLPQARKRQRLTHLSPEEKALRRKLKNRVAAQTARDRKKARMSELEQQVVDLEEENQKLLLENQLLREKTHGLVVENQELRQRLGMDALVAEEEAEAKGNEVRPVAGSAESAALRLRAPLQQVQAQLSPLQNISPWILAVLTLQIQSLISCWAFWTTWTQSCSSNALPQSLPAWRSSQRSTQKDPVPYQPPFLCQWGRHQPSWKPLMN
Sequence of Estrogen-related receptor gamma (Homo sapiens) (P62508 whole entry, looked up, the tested form may be a part): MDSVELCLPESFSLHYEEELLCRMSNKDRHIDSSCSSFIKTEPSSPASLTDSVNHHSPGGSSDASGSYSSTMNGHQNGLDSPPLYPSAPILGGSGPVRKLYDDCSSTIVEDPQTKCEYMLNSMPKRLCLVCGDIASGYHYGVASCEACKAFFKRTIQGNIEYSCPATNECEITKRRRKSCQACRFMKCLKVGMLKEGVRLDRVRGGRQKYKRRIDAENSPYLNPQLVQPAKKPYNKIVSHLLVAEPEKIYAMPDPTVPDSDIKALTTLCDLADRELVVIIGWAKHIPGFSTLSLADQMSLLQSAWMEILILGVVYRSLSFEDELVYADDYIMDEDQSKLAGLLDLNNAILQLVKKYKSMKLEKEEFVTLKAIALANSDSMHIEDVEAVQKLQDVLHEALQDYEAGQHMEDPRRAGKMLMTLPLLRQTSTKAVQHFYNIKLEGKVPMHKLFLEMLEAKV

Consider `Cc1c(Cl)c(=O)oc2cc(O)ccc12`, for which the outcome in assay [1], in assay [3], in assay [4], in assay [6], in [7] and in assay [8] was inactive. The call in assay [9], in [11], in [12] and in assay [13] was inactive. The figures for the concentration at half-maximal activity (AC50) in assay [2], in assay [5] and in [10] were 70.3 µM (active), 26.8 µM (active) and 149 µM (active), respectively.

As to `CCCCCCCCCOC(C)=O`, the molecule was classed as inactive in assay [1], in assay [3], in assay [14], in assay [5], in assay [15] and in [6]. For the same molecule, the result in [7], in [8], in assay [9], in assay [16], in assay [10] and in assay [11] was inactive. Further, the call in assay [17], in assay [18] and in assay [12] was inactive. Further, the half-maximal activity concentration (AC50) in [2] is 49 µM (active).

With `CCC/C=C/C=O`, the call in assay [1], in assay [3], in assay [4], in assay [15], in assay [6] and in assay [7] was inactive. Moreover, the outcome in assay [8], in assay [9], in [16] and in [12] was inactive. Also, the half-maximal activity concentration (AC50) in assay [2] is 11.2 µM (active).

Consider `COc1ccc(Nc2ccccc2)c(C)c1`, for which the molecule was classed as inactive in assay [1], in assay [5], in [15], in [6], in assay [7] and in [8]. Also, the call in assay [9], in assay [16], in assay [19], in assay [18] and in assay [20] was inactive. Further, the AC50 in [2] was 26.9 µM (active); in assay [3], 67.2 µM (active); in assay [4] it was 51.5 µM (active); in [17] it was 7.87 µM (active).

On to `Cc1ccccc1C=O`, for which the call in [1], in assay [3], in assay [14], in assay [5], in assay [15] and in [6] was inactive. In addition, the molecule was classed as inactive in [7], in assay [8], in assay [9], in assay [16], in [10] and in assay [11]. Further, the molecule was called inactive in assay [17], in assay [18] and in assay [12]. Also, the AC50 in assay [2] was 38.2 µM (active).

Take `Cc1ccc(C=O)s1`: the molecule was called inactive in assay [1], in [3], in assay [4], in [5], in assay [15] and in assay [6]. The outcome in assay [7], in assay [8], in assay [9], in assay [16], in assay [10] and in assay [11] was inactive. The outcome in [19], in assay [18], in [12], in assay [13] and in assay [20] was inactive. The half-maximal activity concentration (AC50) in [2] is 35.7 µM (active).

On to `OCCOc1cccc(OCCO)c1`, for which the molecule was called inactive in assay [1], in assay [2], in assay [3], in assay [14], in [5] and in assay [15]. Further, the molecule was classed as inactive in assay [6], in assay [7], in assay [8], in assay [9], in [16] and in assay [10]. Also, the result in [11], in assay [19], in assay [18], in assay [12], in assay [13] and in assay [20] was inactive.

Turning to `COC(=O)Cc1cccc2ccccc12`, the outcome in assay [1], in assay [3], in assay [14], in assay [5], in assay [15] and in assay [6] was inactive. Further, the molecule was classed as inactive in assay [7], in assay [8], in assay [9], in assay [16], in assay [10] and in assay [11]. Besides, the molecule was classed as inactive in [17] and in assay [18]. In addition, the AC50 in assay [2] is 42.8 µM (active).
